Reference: publication PMC11006913

Tests used:
Test in all cases: PBM; 200 nM protein, PBS
Conditions in all cases: dsDNA, one strand shown
HOXB4 [1] = target: HOXB4 (Homo sapiens, UniProt P17483 148-234)
HOXB4 [2] = target: HOXB4 (Homo sapiens, UniProt P17483 148-234, V174I)
MSX2 [3] = target: MSX2 (Homo sapiens, UniProt P35548 130-214, R199I)
MSX2 [4] = target: MSX2 (Homo sapiens, UniProt P35548 130-214)
MSX2 [5] = target: MSX2 (Homo sapiens, UniProt P35548 130-214, F161Y)
ALX3 [6] = target: ALX3 (Homo sapiens, UniProt O95076 139-225, N203Q)
ALX3 [7] = target: ALX3 (Homo sapiens, UniProt O95076 139-225)
ALX3 [8] = target: ALX3 (Homo sapiens, UniProt O95076 139-225, L168Q)
ALX3 [9] = target: ALX3 (Homo sapiens, UniProt O95076 139-225, L168V)
ALX3 [10] = target: ALX3 (Homo sapiens, UniProt O95076 139-225, N203S)
Chain of ALX3 (Homo sapiens, UniProt O95076 139-225, N203S) (O95076 139-225 N203S): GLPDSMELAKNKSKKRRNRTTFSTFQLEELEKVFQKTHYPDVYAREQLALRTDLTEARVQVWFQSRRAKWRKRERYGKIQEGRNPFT

Chain of HOXB4 (Homo sapiens, UniProt P17483 148-234, V174I) (P17483 148-234 V174I): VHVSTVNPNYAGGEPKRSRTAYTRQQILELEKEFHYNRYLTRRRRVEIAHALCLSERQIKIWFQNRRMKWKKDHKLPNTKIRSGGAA
Chain of HOXB4 (Homo sapiens, UniProt P17483 148-234) (P17483 148-234): as the sequence (P17483 148-234 V174I) above, with I27V counted along it
Chain of MSX2 (Homo sapiens, UniProt P35548 130-214, F161Y) (P35548 130-214 F161Y): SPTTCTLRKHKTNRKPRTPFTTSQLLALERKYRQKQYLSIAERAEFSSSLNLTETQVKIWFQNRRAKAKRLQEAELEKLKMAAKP
Chain of MSX2 (Homo sapiens, UniProt P35548 130-214, R199I) (P35548 130-214 R199I): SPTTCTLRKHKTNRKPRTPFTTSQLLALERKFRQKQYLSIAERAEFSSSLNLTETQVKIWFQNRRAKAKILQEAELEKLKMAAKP
Chain of MSX2 (Homo sapiens, UniProt P35548 130-214) (P35548 130-214): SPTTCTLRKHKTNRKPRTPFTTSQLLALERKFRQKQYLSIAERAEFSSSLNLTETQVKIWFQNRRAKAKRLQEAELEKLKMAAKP
Chain of ALX3 (Homo sapiens, UniProt O95076 139-225, N203Q) (O95076 139-225 N203Q): as the sequence (O95076 139-225 N203S) above, with S65Q counted along it
Chain of ALX3 (Homo sapiens, UniProt O95076 139-225, L168Q) (O95076 139-225 L168Q): as the sequence (O95076 139-225 N203S) above, with L30Q, S65N counted along it
Chain of ALX3 (Homo sapiens, UniProt O95076 139-225) (O95076 139-225): as the sequence (O95076 139-225 N203S) above, with S65N counted along it
Chain of ALX3 (Homo sapiens, UniProt O95076 139-225, L168V) (O95076 139-225 L168V): as the sequence (O95076 139-225 N203S) above, with L30V, S65N counted along it

GCTCCCCC
binding signal (HOXB4 [1]): 7.43 upbm affinity estimate (log intensity, higher = more binding, comparable within an allelic series) | binding signal (HOXB4 [2]): 7.43 upbm affinity estimate (log intensity, higher = more binding, comparable within an allelic series)

CGAATCTC
binding signal (HOXB4 [1]): 7.71 upbm affinity estimate (log intensity, higher = more binding, comparable within an allelic series) | binding signal (HOXB4 [2]): 7.74 upbm affinity estimate (log intensity, higher = more binding, comparable within an allelic series)

GGCTAATA
binding signal (HOXB4 [1]): 11.6 upbm affinity estimate (log intensity, higher = more binding, comparable within an allelic series) | binding signal (HOXB4 [2]): 11.9 upbm affinity estimate (log intensity, higher = more binding, comparable within an allelic series)

CCTGCGTC
binding signal (HOXB4 [1]): 7.55 upbm affinity estimate (log intensity, higher = more binding, comparable within an allelic series) | binding signal (HOXB4 [2]): 7.44 upbm affinity estimate (log intensity, higher = more binding, comparable within an allelic series)

CCTCACCG
binding signal (HOXB4 [1]): 7.41 upbm affinity estimate (log intensity, higher = more binding, comparable within an allelic series) | binding signal (HOXB4 [2]): 7.32 upbm affinity estimate (log intensity, higher = more binding, comparable within an allelic series)

AATCAAGG
binding signal (HOXB4 [1]): 10.3 upbm affinity estimate (log intensity, higher = more binding, comparable within an allelic series) | binding signal (HOXB4 [2]): 10.5 upbm affinity estimate (log intensity, higher = more binding, comparable within an allelic series)

CGTGCCGC
binding signal (HOXB4 [1]): 7.33 upbm affinity estimate (log intensity, higher = more binding, comparable within an allelic series) | binding signal (HOXB4 [2]): 7.57 upbm affinity estimate (log intensity, higher = more binding, comparable within an allelic series) | binding signal (MSX2 [3]): 9.41 upbm affinity estimate (log intensity, higher = more binding, comparable within an allelic series) | binding signal (MSX2 [4]): 9.35 upbm affinity estimate (log intensity, higher = more binding, comparable within an allelic series) | binding signal (MSX2 [5]): 9.43 upbm affinity estimate (log intensity, higher = more binding, comparable within an allelic series)

GCGCGGGA
binding signal (HOXB4 [1]): 7.68 upbm affinity estimate (log intensity, higher = more binding, comparable within an allelic series) | binding signal (HOXB4 [2]): 7.49 upbm affinity estimate (log intensity, higher = more binding, comparable within an allelic series) | binding signal (MSX2 [3]): 9.54 upbm affinity estimate (log intensity, higher = more binding, comparable within an allelic series) | binding signal (MSX2 [4]): 9.49 upbm affinity estimate (log intensity, higher = more binding, comparable within an allelic series) | binding signal (MSX2 [5]): 9.51 upbm affinity estimate (log intensity, higher = more binding, comparable within an allelic series)

AGCTTGGA
binding signal (HOXB4 [1]): 7.7 upbm affinity estimate (log intensity, higher = more binding, comparable within an allelic series) | binding signal (HOXB4 [2]): 7.63 upbm affinity estimate (log intensity, higher = more binding, comparable within an allelic series)

ACTAATAA
binding signal (HOXB4 [1]): 12 upbm affinity estimate (log intensity, higher = more binding, comparable within an allelic series) | binding signal (HOXB4 [2]): 12.5 upbm affinity estimate (log intensity, higher = more binding, comparable within an allelic series) | binding signal (ALX3 [6]): 8.53 upbm affinity estimate (log intensity, higher = more binding, comparable within an allelic series)

CATCAGCG
binding signal (HOXB4 [1]): 10.1 upbm affinity estimate (log intensity, higher = more binding, comparable within an allelic series) | binding signal (HOXB4 [2]): 10.3 upbm affinity estimate (log intensity, higher = more binding, comparable within an allelic series)

GCTGGCGA
binding signal (HOXB4 [1]): 7.41 upbm affinity estimate (log intensity, higher = more binding, comparable within an allelic series) | binding signal (HOXB4 [2]): 7.45 upbm affinity estimate (log intensity, higher = more binding, comparable within an allelic series)

CAGCGGAC
binding signal (HOXB4 [1]): 7.6 upbm affinity estimate (log intensity, higher = more binding, comparable within an allelic series) | binding signal (HOXB4 [2]): 7.43 upbm affinity estimate (log intensity, higher = more binding, comparable within an allelic series)

GTCCCAAC
binding signal (HOXB4 [1]): 7.52 upbm affinity estimate (log intensity, higher = more binding, comparable within an allelic series) | binding signal (HOXB4 [2]): 7.63 upbm affinity estimate (log intensity, higher = more binding, comparable within an allelic series)

ACGTAGCA
binding signal (HOXB4 [1]): 7.63 upbm affinity estimate (log intensity, higher = more binding, comparable within an allelic series) | binding signal (HOXB4 [2]): 7.7 upbm affinity estimate (log intensity, higher = more binding, comparable within an allelic series)

ATCTCTTA
binding signal (HOXB4 [1]): 9.96 upbm affinity estimate (log intensity, higher = more binding, comparable within an allelic series) | binding signal (HOXB4 [2]): 9.9 upbm affinity estimate (log intensity, higher = more binding, comparable within an allelic series)

CCGGGTTC
binding signal (HOXB4 [1]): 7.62 upbm affinity estimate (log intensity, higher = more binding, comparable within an allelic series) | binding signal (HOXB4 [2]): 7.65 upbm affinity estimate (log intensity, higher = more binding, comparable within an allelic series)

CATTTGCG
binding signal (HOXB4 [1]): 10.6 upbm affinity estimate (log intensity, higher = more binding, comparable within an allelic series) | binding signal (HOXB4 [2]): 10.8 upbm affinity estimate (log intensity, higher = more binding, comparable within an allelic series)

AGGAGGAG
binding signal (HOXB4 [1]): 7.49 upbm affinity estimate (log intensity, higher = more binding, comparable within an allelic series) | binding signal (HOXB4 [2]): 7.57 upbm affinity estimate (log intensity, higher = more binding, comparable within an allelic series)

GCGGCTGA
binding signal (HOXB4 [1]): 7.8 upbm affinity estimate (log intensity, higher = more binding, comparable within an allelic series) | binding signal (HOXB4 [2]): 7.53 upbm affinity estimate (log intensity, higher = more binding, comparable within an allelic series)

AAAATTAC
binding signal (HOXB4 [1]): 11.3 upbm affinity estimate (log intensity, higher = more binding, comparable within an allelic series) | binding signal (HOXB4 [2]): 11.7 upbm affinity estimate (log intensity, higher = more binding, comparable within an allelic series)

CACGTGGG
binding signal (HOXB4 [1]): 7.46 upbm affinity estimate (log intensity, higher = more binding, comparable within an allelic series) | binding signal (HOXB4 [2]): 7.46 upbm affinity estimate (log intensity, higher = more binding, comparable within an allelic series)

ATAAAGTA
binding signal (HOXB4 [1]): 10.5 upbm affinity estimate (log intensity, higher = more binding, comparable within an allelic series) | binding signal (HOXB4 [2]): 10.6 upbm affinity estimate (log intensity, higher = more binding, comparable within an allelic series)

AATTGGTA
binding signal (HOXB4 [1]): 10.7 upbm affinity estimate (log intensity, higher = more binding, comparable within an allelic series) | binding signal (HOXB4 [2]): 11 upbm affinity estimate (log intensity, higher = more binding, comparable within an allelic series)

AAATGTTA
binding signal (HOXB4 [1]): 10.3 upbm affinity estimate (log intensity, higher = more binding, comparable within an allelic series) | binding signal (HOXB4 [2]): 10.4 upbm affinity estimate (log intensity, higher = more binding, comparable within an allelic series)

CTGGGGGA
binding signal (HOXB4 [1]): 7.75 upbm affinity estimate (log intensity, higher = more binding, comparable within an allelic series) | binding signal (HOXB4 [2]): 7.53 upbm affinity estimate (log intensity, higher = more binding, comparable within an allelic series) | binding signal (ALX3 [6]): 7.77 upbm affinity estimate (log intensity, higher = more binding, comparable within an allelic series) | binding signal (ALX3 [7]): 7.77 upbm affinity estimate (log intensity, higher = more binding, comparable within an allelic series) | binding signal (ALX3 [8]): 7.72 upbm affinity estimate (log intensity, higher = more binding, comparable within an allelic series) | binding signal (ALX3 [9]): 7.67 upbm affinity estimate (log intensity, higher = more binding, comparable within an allelic series) | binding signal (ALX3 [10]): 7.72 upbm affinity estimate (log intensity, higher = more binding, comparable within an allelic series)
